For this assay, the target named is Phenylethanolamine N-methyltransferase (Homo sapiens) (UniProt P11086). The experiment in a line: Confirmatory Screen for Target Class Profiling of Small Molecule Inhibitors of Methyltransferases (AID 1745852). The following applies: MTase-Glo luminescence, SAH detection, recombinant enzyme; measured here: PNMT max response; stronger effect = lower value.
Sequence of Phenylethanolamine N-methyltransferase (Homo sapiens) (P11086 whole entry, looked up): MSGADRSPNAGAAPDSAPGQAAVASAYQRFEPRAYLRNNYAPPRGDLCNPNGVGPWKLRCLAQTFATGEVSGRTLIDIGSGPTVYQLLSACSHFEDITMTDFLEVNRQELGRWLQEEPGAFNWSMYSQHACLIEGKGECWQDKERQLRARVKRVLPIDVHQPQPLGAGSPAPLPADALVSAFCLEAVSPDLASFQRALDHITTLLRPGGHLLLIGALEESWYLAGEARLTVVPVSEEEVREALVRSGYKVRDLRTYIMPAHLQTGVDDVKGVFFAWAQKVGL
`COc1ccc(CCN(C)CCCOc2nsc(-c3ccccc3)n2)cc1OC`: the activity is -10.5%.

In the case of `CCN(CC)CCCCCCNc1cc(OC)cc2c(C)ccnc12`, the activity is 2.1%.

Regarding `CCOC(=O)c1cnc2ccc(-c3cncc(NS(=O)(=O)c4ccccc4)c3)cn12`, the activity was -35.9%.

Take `CCOC(=O)N1CCC(CN(Cc2ccc(Cl)cc2)Cc2ccc([N+](=O)[O-])s2)C1` (centres undefined): the activity is -5.01%.

Regarding `CC1(C)CCC(C)(C)c2cc(C#Cc3ccc(C(=O)O)cc3)ccc21`, the activity was -5.22%.

Consider `O=C1Cc2c([nH]c3ccc(Br)cc23)-c2ncccc2N1`, for which the activity was -7.69%.

As for `CC(F)(F)CN1CCOc2c(nn(-c3ccccc3Cl)c2-c2ccc(Cl)cc2)C1=O`, the activity was -3.99%.

Take `C=C1C(=O)OC2/C=C(/C)C3=CC(=O)C(C)(CC(OC(=O)/C(C)=C/COC(C)=O)C12)O3` (centres undefined): the activity was -3.18%.

On to `CCn1c(-c2nonc2N)nc2c(C#CC(C)(C)O)ncc(OCC3CCCNC3)c21` (centres undefined), for which the activity was -3.65%.

Regarding `CC(C)(O)c1ccc2c(c1)ncn2-c1cccc(-c2ccccc2C#N)c1`, the activity is -37.6%.

Regarding `CC12CCC3C1C(c1c(cc(O)c(C(=O)c4ccccc4)c1O)O2)C3(C)C` (centres undefined), the activity is -30.9%.

Regarding `N#C/C(=C1\Nc2ccccc2S1)c1ccnc(NCCc2cccnc2)n1`, the activity was -21.8%.

Turning to `COc1ccccc1OCCNCC(O)CCOc1cccc2[nH]c3ccccc3c12` (centres undefined), the activity was -93.1%.

In the case of `Cc1cn(CCN2CCN(c3ccccc3-c3cc(C#N)cc(C(=O)NCCCN4CCCC4)c3)CC2)c2ccccc12`, the activity turned out to be 2.94%.

With `COc1cc2c(cc1OC)CN(C(=O)/C=C/c1c(-c3ccccc3)n(C)c3ncccc13)CC2`, the activity is -5.99%.

Consider `N#Cc1cnc2c(Cl)cc(NCc3cn(CCN4CCCCCC4)nn3)cc2c1Nc1ccc(F)c(Cl)c1`, for which the activity is -36.9%.

With `C=C1C(=O)O[C@@H]2/C=C(\CO)CC/C=C(/C=O)C[C@H](O)[C@@H]12`, the activity is 0.589%.

Consider `C=C1C(=O)OC[C@@H]1C/C=C(\C)CC1CC(C)C(=O)O1` (some centres undefined), for which the activity is 0.671%.

In the case of `C=C1C(=O)OC2C(OC(=O)C=C(C)C)C(C)=C3C(=O)C=C(C)C3C(O)C12` (centres undefined), the activity turned out to be 4.72%.

Turning to `CN1CCN(Cc2ccc(NC(=O)Cc3ccc(Oc4cc(NC(=O)C5CC5)ncn4)cc3)cc2C(F)(F)F)CC1`, the activity is -13.7%.

`COc1ccc(N(C(=O)Nc2c(C)cccc2C)c2cc(Nc3ccc(N4CCN(C)CC4)cc3)ncn2)c(OC)c1`: the activity is -7.92%.

Turning to `O=C(NCCCc1ccccc1)c1cccc(-c2cc(O)c3ncccc3c2)c1`, the activity was found to be 4.23%.

On to `CC(C)(C)c1ccc(C(=O)Nc2cc(Cl)c(Br)cc2C(=O)O)cc1`, for which the activity is -22%.

Consider `CN(C)[C@@H]1CCc2[nH]c3ccc(NC(=O)c4ccc(F)cc4)cc3c2C1`, for which the activity was -1.89%.

`O=C1NC(=O)C(c2cnc3ccccn23)=C1c1cn2c3c(cc(F)cc13)CN(C(=O)N1CCCCC1)CC2`: the activity was -20.8%.

`C=C1C(=O)OC2CC(C)C(CCC(C)O)=CCC12` (centres undefined): the activity was -3.4%.

In the case of `CC(=O)OC/C(=C/C(=O)O)CC[C@@H]1C(C=O)=CC[C@@H]2C(C)(C)CCC[C@@]12C`, the activity is -7.72%.

Regarding `C=C1C(=O)O[C@@H]2C3=C(C)CCC[C@]3(C)CC[C@@]12O`, the activity is -3.37%.

In the case of `Cc1nnc(C[C@@H]2C=C(c3ccc(Cl)cc3)c3ccccc3-n3c(C)nnc32)o1`, the activity turned out to be 3.69%.

`C=C1C(=O)OC2/C=C(\C)CC/C=C(\C=O)C(OC)C(OC(=O)C(C)CC)C12` (centres undefined): the activity is -0.332%.

As for `COc1cccc(-c2cn(-c3ccc(CCN4CCC(O)CC4)cc3)c3ncnc(N)c23)c1`, the activity was -84.3%.

As for `CCCCNc1ncc(C(=O)NCc2ccc(-n3ccnc3)cc2)c(NC2CCC(O)CC2)n1` (centres undefined), the activity was -34.7%.

Consider `Cc1cc2c(N3CCCC3)nc(N3CCCC3)nc2n1C`, for which the activity is -17.6%.

Regarding `CCCSc1nc(N[C@@H]2C[C@H]2c2ccc(F)c(F)c2)c2nnn([C@@H]3C[C@H](OCCO)[C@@H](O)[C@H]3O)c2n1`, the activity is -36.5%.

With `CN(C)CC1CCn2c(c(C3=C(c4cn(C)c5ccccc45)C(=O)NC3=O)c3ccccc32)C1` (centres undefined), the activity was -10.7%.

Turning to `COc1cc2c(cc1-c1c(C)noc1C)ncc1[nH]c(=O)n(C(C)c3ccccn3)c12` (centres undefined), the activity is 0.401%.

Take `Cc1sc2c(c1C)C(c1ccc(Cl)cc1)=N[C@H](CC(=O)NCCCCNC(=O)COc1cccc3c1C(=O)N([C@H]1CCC(=O)NC1=O)C3=O)c1nnc(C)n1-2`: the activity worked out at 3.3%.

Regarding `C=C1C(OC2OC(CO)C(O)C(O)C2O)CC2C(C)(C)C(O)CCC2(C)C1CC/C(C)=C\COC(=O)CC(=O)O` (centres undefined), the activity is 2.99%.

Regarding `C=C1C(=O)OC2C1CCC1(C)C(O)CC=C(C)C21` (centres undefined), the activity is -2.19%.

For the origin of these results see PubChem BioAssay (NCATS).
